Rows were chosen to be rich in hits. Some 1.5% of all compounds tested hit in one or more screens of this group.
NOD2-RIPK2 inh: NOD2-RIPK2 protein interaction inhibition; O43353; CHO BLA complementation NOD2-RIPK2, CCF4 ratio; inhibition, % at 4.98 µM; 0.38% of 360,000 active; AID 624267; in the data active = inhibition above about 21%;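 also: 0% = vehicle only and 100% = reference blocker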
TLR4-MyD88 BLA: TLR4-MyD88 interaction inhibition in cells | O00206+Q99836 | HeLa CL3-4 TLR4/MyD88 BLA complementation, FRET ratio | inhibition, % at 8.4 µM | 0.18% of 200,000 active; in the data active = inhibition above about 25%;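 also: 0% = vehicle and 100% = reference inhibitor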
ABHD5 PLIN5 PPI: inhibitors of human ABHD5-perilipin-5 interaction. Q00G26+Q8WTS1. Split G. princeps luciferase complementation, luminescence, 4 h. inhibition, % at 4 µM. 0.78% of 360,000 active;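 active = inhibition above the mean inhibition across every tested compound plus 3 SD, cut at about 22% in these data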;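 also: 0% = DMSO only wells and the 100% control is not disclosed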
Beta2AR agonist: agonists of human beta-2 adrenergic receptor inducing internalization | response, % (concentration not given with the values) | P07550 | AID 504454 | 0.43% of 340,000 active | Am2.2-beta2AR cells, FAP receptor internalization, flow cytometry;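 active = response above a set limit, near 3 SD of response in nonfluorescent compounds, cut at about 42% in these data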
TLR9-MyD88 inh: blocks human TLR9 binding to MyD88 | Q9NR96+Q99836 | inhibition, % at 4.98 µM | CHO BLA complementation TLR9-MyD88, CCF4 FRET ratio | 0.21% of 340,000 active;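 active = inhibition above the mean over all tested compounds plus 3 SD, cut at about 21% in these data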;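 also: 0% = DMSO only wells and 100% = clavulanate BLA inhibitor control wells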
NTR1 agonist: agonists of human neurotensin receptor NTR1; P30989; NTR1-U2OS beta-arrestin-GFP spot imaging, agonist mode; activation, % at 20 µM; 0.17% of 330,000 active; AID 493036;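 active = activation at or above 40% of the spot to cytoplasm intensity ratio, with at least 20 cells analyzed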;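 also: 0% = DMSO without peptide and 100% = 100 nM NTR1 peptide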
ABHD5-PLIN5 conf: ABHD5-PLIN5 interaction inhibition, confirmed. shares compounds with ABHD5 PLIN5 PPI. biochemical ABHD5-PLIN5 interaction, luminescence. inhibition, % at 4 µM. 67% of 2,200 active; in the data active = inhibition above about 23%;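 also: 0% = DMSO vehicle wells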
HNF4 split-luc: active in HNF4 split-luciferase counter-screen for ABHD5-PLIN5 inhibitors; shares compounds with ABHD5 PLIN5 PPI; HNF4 dimerization, luminescence, biochemical; inhibition, % at 4 µM; 77% of 2,200 active; AID 651674;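 active = mean inhibition across replicate wells exceeding the computed hit threshold, cut at about 13% in these data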;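 also: light from luciferase halves that rejoin when HNF4 fusion proteins dimerize; 0% = DMSO only wells and the 100% control is not given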
Target sequence (P41235 whole entry, looked up, the tested form may be a part): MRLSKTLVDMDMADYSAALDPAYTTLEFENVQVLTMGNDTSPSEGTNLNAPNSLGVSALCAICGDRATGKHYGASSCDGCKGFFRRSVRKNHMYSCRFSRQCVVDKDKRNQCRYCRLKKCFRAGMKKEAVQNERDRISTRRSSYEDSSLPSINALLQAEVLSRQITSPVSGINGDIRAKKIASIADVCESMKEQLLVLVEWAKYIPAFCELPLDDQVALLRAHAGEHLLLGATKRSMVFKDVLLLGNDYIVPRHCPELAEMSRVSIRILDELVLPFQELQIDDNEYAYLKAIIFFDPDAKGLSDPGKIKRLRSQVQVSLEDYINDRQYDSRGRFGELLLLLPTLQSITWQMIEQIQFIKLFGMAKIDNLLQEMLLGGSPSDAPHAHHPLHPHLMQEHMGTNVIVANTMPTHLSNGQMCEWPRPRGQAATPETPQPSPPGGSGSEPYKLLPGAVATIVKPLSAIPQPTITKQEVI
Active calls of the source: *; . = no result given; ! = not active in a repeat.

SMILES	NOD2-RIPK2 inh	TLR4-MyD88 BLA	ABHD5 PLIN5 PPI	Beta2AR agonist	TLR9-MyD88 inh	NTR1 agonist	ABHD5-PLIN5 conf	HNF4 split-luc
Cc1oc(=O)c(NC(=O)c2ccc(Cl)cc2)cc1C(=O)c1ccccc1	0	5	46*	2	1	10	11	95*
O=[N+]([O-])c1c(NCCCO)cc(Sc2ccc(Cl)cc2)c2nonc12	8	0	6	30	9	.	.	.
O=[N+]([O-])c1ccc(/C=N/Nc2ccc3ccccc3c2)o1	3	-8	28*	-20	15	-3	31*	17*
CCN1C(=O)N/C(=C/c2ccc(Sc3ccc(C)cc3)o2)C1=O	-2	9	2	-5	-1	9	.	.
CN(C)c1ccc(/C=C2/C[N+](C)(C)C/C(=C/c3ccc(N(C)C)cc3)C2=O)cc1	8	.	39*	-559	-7	.	50*	42*
COc1ccc(C2=Nc3ccccc3N(C(=O)c3ccc4c(c3)OCO4)C2C(=O)Nc2c(C)cccc2C)cc1 (centres undefined)	-10	.	16	.	.	.	.	.
CCCCCCSc1cc(-c2nc3cc(C)ccn3c2NCCCC)ccc1OC	-6	.	-13	1	-6	7	.	.
CCc1nc2ccc(C(=O)NCCCN3CCCC3=O)cn2c1N(C=O)CC	-11	.	-4	.	.	.	.	.
COc1ccc(OC)c(/C=C/C(=O)c2ccc(Cl)cc2)c1	1	14	49*	5	13	4	72*	55*
O=C(CSc1ncccn1)N(Cc1cccnc1)C(CCc1ccccc1)c1nc2ccccc2[nH]1 (centres undefined)	-2	.	1	.	.	.	.	.
O=C1NC[C@@H](CCCCN2C[C@H](Cc3ccc(O)cc3)N(Cc3ccccc3)C(=O)C2=O)N(CC2CCCCC2)C1=O	1	.	-8	.	.	.	.	.
Cc1ccc(C(=O)NCc2ccco2)cc1S(=O)(=O)N1CCCCC1	-8	-4	26*	19	9	0	13	8
O=C(Oc1ccc(F)cc1)c1cccnc1	-7	.	12	-1	2	-1	.	.
COc1ccc(-c2sc3ccccc3c2-c2ccc(OCCN3CCCCC3)cc2)cc1	-8	.	18	-5	-2	9	.	.
O=C1Nc2ccccc2-n2nnnc2C1N1CCN(c2ccccn2)CC1 (centres undefined)	-3	.	-5	.	.	.	.	.
COc1ccc(C(NC(=O)/C=C/c2ccco2)c2ccc(OC)c(OC)c2)cc1OC	-1	-1	24*	-9	4	4	59*	54*
COc1ccc(/C=C/c2ccc3c(Br)ccc(O)c3n2)cc1	7	.	-1	-5	17	6	.	.
COC(=O)C1C2OC(C(Br)C2Br)C1C(=O)OC (centres undefined)	-13	.	2	.	0	.	.	.
Cn1c(NCCN2CCCCC2)cc(=O)n(C)c1=O	0	-6	28*	-3	8	-2	-1	3
O=C(O)C(C(=O)/C=C/c1ccco1)=C1SCCS1	-3	-3	45*	2	9	1	21	31*
O=C(O)c1cc2c(ncc3c(=O)n(-c4ccccc4)[nH]c32)s1	9	.	5	.	.	.	.	.
COc1ccc(-c2cc(C3CCN(Cc4ccc([N+](=O)[O-])cc4)CC3)[nH]n2)cc1	-5	0	3	5	.	4	.	.
C#CCN(C[C@@H]1[C@@H](OC(=O)NC2CCCC2)[C@@H](OC(=O)NC2CCCC2)Cn2c(=O)ccc(=O)n21)S(=O)(=O)c1ccc(C)cc1	10	.	38*	.	7	.	64*	24*
Cc1ccc(NC(CC(=O)c2ccccc2)C(=O)O)cc1Cl (centres undefined)	4	.	29*	4	1	0	-2	40*
O=C(Nc1ccc2c(c1)OCCO2)c1cc(F)c(F)cc1Cl	1	.	24*	-9	1	0	2	-1
SMILES	NOD2-RIPK2 inh	TLR4-MyD88 BLA	ABHD5 PLIN5 PPI	Beta2AR agonist	TLR9-MyD88 inh	NTR1 agonist	ABHD5-PLIN5 conf	HNF4 split-luc
CCCCOc1[nH]c2nc(-c3ccco3)n(Cc3ccco3)c(=N)c2c1C#N	19	4	48*	14	5	0	25*	47*
COc1ccc(OC)c(C=Nc2ccccc2-c2nc3ccccc3[nH]2)c1	4	5	2	-5	6	3	.	.
Nc1c(C(=O)Nc2ccc(F)cc2)sc2nc(-c3ccco3)ccc12	8	6	10	18	15	-3	.	.
COC(=O)c1cc(C)nc2c1C(=O)C(=O)C=C2N1CCOCC1	-9	.	39*	61*	2	1	73*	53*
O=C(/C=C/c1c(F)cccc1Cl)c1ccc(F)cc1	-11	2	31*	15	3	40	95*	91*
COc1ccccc1-c1ncn(Cc2cccc(-c3ccccc3)c2)c1-c1ccco1	8	.	25*	.	.	.	22*	37*
CC(C)Nc1ncnc2c1ncn2[C@H]1CN(Cc2ccc(F)cc2)C[C@@H](CO)O1	-19	.	1	.	.	.	.	.
CC1=CC(C)(C)Nc2ccc(OC(=O)CN3C(=O)CCC3=O)cc21	-3	0	80*	18	-11	1	96*	33*
Oc1ccc(-c2csc(Nc3ccc4c(c3)OCO4)n2)c(O)c1	-8	.	-19	-28	1	.	.	.
COc1ccc(/C=C/c2cc(-c3ccc(C)cc3)o[n+]2C)cc1	-4	0	28*	34	4	2	44*	31*
Cc1ccc(-c2nnn3c2nc(Cl)c2ccccc23)cc1	1	24	-1	14	-6	.	.	.
COc1ccccc1-c1csc(C(O)c2ccc(F)c(F)c2)n1 (centres undefined)	0	.	-8	.	.	.	.	.
COc1ccc([N+](=O)[O-])c(C=CC(=O)c2ccccn2)c1	-10	.	53*	.	-8	.	98*	101*
COc1ccc(C2=Nc3ccccc3N(C(=O)c3ccc(C)cc3)C2C(=O)Nc2c(C)cccc2C)cc1 (centres undefined)	-2	.	-5	.	.	.	.	.
CC(C)C(=O)N(c1cc2sc(=O)oc2c2ccccc12)S(=O)(=O)c1cccs1	-18	9	68*	21	9	14	9	75*
COc1ccc(CN=C2Nc3ccccc3CS2)cc1	-3	-10	37*	-11	-6	2	3	3
CCCCCNC(=O)C(c1ccccc1F)n1c(=O)c(-c2ccco2)nc2ccccc21 (centres undefined)	2	.	96*	.	.	.	57*	4
CN1CCC(=C2c3ccccc3CC(=O)c3sccc32)CC1	-8	-4	27*!	8	1	-2	30*	4
CC(=O)N=c1c(C#N)cc2c(=O)n3cccc(C)c3nc2n1Cc1ccco1	-23	.	49*	-4	.	2	13	14*

Screens from PubChem.
